The source of these data is PubChem BioAssay (Tox21).

SMILES strings stand for the structures. Where “and” joins values, the source holds several entries; their conditions need not be identical. Equal entries are not always repeated. Results filed as inconclusive are left out. Where a structure was tested more than once in an assay, its records may differ in their call. Calls of active or inactive are those of the source. Unless noted, calls follow the shape of the dose curve; as a rule, active = well fitted curve in the direction sought with a large enough effect in the repeat runs; inconclusive = weak or mixed curves; inactive = no such curve, though single readings can be large; an effect the other way counts as inactive or inconclusive.

In test [1] the target is Progesterone receptor (Homo sapiens) (UniProt P06401). Description: qHTS assay to identify small molecule antagonists of the progesterone receptor (PR) signaling pathway (AID 1346795; active = well fitted inhibition curve with a large enough effect in the signal ratio in the repeat runs, not every such curve was filed as active; the % refers to the signal ratio; also: potency is read from the fitted curve at half-maximal effect). Summed up:
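Antagonist mode with agonist R5020 at 1 nM final and 16 hr incubation at 37C. Reporter was beta-lactamase driven by UAS in HEK293T (PR-UAS-bla), 2% charcoal-stripped serum; signal from LiveBLAzer FRET substrate, 2 hr at room temperature.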

Test [2] is described as follows: qHTS assay to identify small molecule antagonists of the progesterone receptor (PR) signaling pathway - cell viability counter screen (AID 1346798). Also: nearly all actives have a fitted effect of over 50% in size. Also: potency is read from the fitted curve at half-maximal effect. In a few lines: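 Cytotoxicity read as CellTiter-Glo luminescence (30 min, room temperature) in the same wells as the beta-lactamase readout. HEK293T PR-UAS-bla cells in charcoal-stripped 2% FBS received compound and R5020, then 16 h at 37C, 5% CO2.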

Test [3] can be described thus: qHTS assay to identify small molecule agonists of the progesterone receptor (PR) signaling pathway - cell viability counter screen (AID 1346799; calls by dose curve; also: nearly all actives have a fitted effect of over 45% in size; also: potency is read from the fitted curve at half-maximal effect). Summed up:
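Cytotoxicity measured by CellTiter-Glo luminescence (30 min, RT) in the same wells as the PR beta-lactamase agonist read. Those HEK293T cells had 16 h compound treatment at 37 C in 2% charcoal-stripped FBS medium.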

The nature of test [4]: qHTS assay to identify small molecule agonists of the TGF-beta/Smad signaling pathway - cell viability counter screen (AID 1346829). Also: top concentration of the series differs between compounds; nearly all actives have a fitted effect of over 45% in size. Summed up:
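After overnight seating at 37 C and 5% CO2, reporter cells got compounds for 5 hr and FRET substrate for 2 hr; cell viability then came from CellTiter-Glo luminescence.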

Test [5] can be described thus: qHTS assay to identify small molecule agonists of the TGF-beta/Smad signaling pathway (AID 1346859; active = well fitted activation curve with a large enough effect in the signal ratio in the repeat runs, not every such curve was filed as active; the % refers to the signal ratio; also: series mostly up to about 77 µM). Summed up:
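Fluorescence (ex 405 nm; em 460 and 530 nm) was read 2 h after LiveBLAzer FRET substrate at RT. The preceding compound treatment of overnight-plated SBE-bla HEK293T cells lasted 5 h at 37 C.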

Test [6] concerns the target Thyrotropin-releasing hormone receptor (Homo sapiens) (UniProt P34981). Description: qHTS assay to identify small molecule antagonists of the thyrotropin-releasing hormone receptor (TRHR) signaling pathway (AID 1346877; active = well fitted inhibition curve with a large enough effect in the repeat runs, not every such curve was filed as active; also: series mostly up to about 51 µM). In a few lines:
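Calcium signal in dye-loaded TRHR/HEK293 cells; compounds added 5 min before TRH (1 nM final); fluorescence monitored 3 min at 1 s steps.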

For test [7] the target is unchanged. Kind of test: qHTS assay to identify small molecule agonists of the thyrotropin-releasing hormone receptor (TRHR) signaling pathway (AID 1346891; calls by dose curve; also: series mostly up to about 58 µM). Summed up: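 Agonist-mode intracellular calcium readout: kinetic fluorescence over 3 min at 1 s intervals after compound addition to TRHR-HEK293 cells (18 h seeded, 2 h dye-loaded at 37 C). Fifteen concentrations, triplicates.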

Test [8] in a line: Caspase-3/7 induction in HepG2 cells by small molecules, qHTS assay (AID 1346978). Also: nearly all actives have a fitted effect of over 15% in size. Also: potency is read from the fitted curve at half-maximal effect. In a few lines: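 Wild-type HepG2 cells (2,000/well) were settled 5 h at 37 C, 5% CO2, then exposed to compounds in DMSO for 17 h. Caspase-3/7 activity was read by luminescence 30 min after adding Caspase-Glo 3/7 reagent at room temperature.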
Test [9] can be described thus: Caspase-3/7 induction in CHO-K1 cells by small molecules, qHTS cell viability counter screen (AID 1346979). Also: nearly all actives have a fitted effect of over 35% in size. Also: potency is read from the fitted curve at half-maximal effect. In a few lines:
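Cytotoxicity counter screen: CellTiter-Fluor added to compound-treated wild-type CHO-K1 cells at 16 h (37C, 5% CO2), fluorescence measured 1 h later; same wells as caspase-3/7 measurement.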

Test [10] in a line: Caspase-3/7 induction in CHO-K1 cells by small molecules, qHTS assay (AID 1346980). Also: nearly all actives have a fitted effect of over 15% in size. In a few lines:
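Wild-type cells were seeded at 1,500 per well and settled 5 hr at 37 C, 5% CO2, then exposed to DMSO-dissolved compounds for 17 hr. Caspase-Glo 3/7 reagent was added, and luminescence was read after 30min at room temperature.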

A short description of test [11]: Caspase-3/7 induction in HepG2 cells by small molecules, qHTS cell viability counter screen (AID 1346981). Also: nearly all actives have a fitted effect of over 30% in size. Also: potency is read from the fitted curve at half-maximal effect. Summed up:
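After a 5-hr attachment period at 37 C and 5% CO2, wild-type HepG2 cells received compounds in DMSO. Sixteen hours later CellTiter-Fluor was dispensed and the fluorescent signal quantified after a further hour.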

Test [12] concerns the target Nuclear receptor subfamily 1 group I member 2 (Rattus norvegicus) (UniProt Q9R1A7). Description: Rat pregnane X receptor (rPXR) activation by small molecules, qHTS assay (AID 1346983). Also: nearly all actives have a fitted effect of over 20% in size. To be noted: rPXR luciferase reporter cells, One-Glo luminescence, 24 h; stronger effect = higher value. In a few lines: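 Cell-based rPXR luciferase reporter assay, 2,000 cells per well, rested 5hr at 37 C before compound addition in DMSO, then 24 hr at 37 C. One-Glo reagent was added and luminescence read after 30 min at room temperature.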

Test [13] has as its target Nuclear receptor subfamily 1 group I member 2 (Homo sapiens) (UniProt O75469). Description: CYP3A4 induction through human pregnane X receptor (PXR) by small molecules, qHTS assay (AID 1346984). Also: nearly all actives have a fitted effect of over 40% in size. Summed up: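 Cells (DPX-2; HepG2 with PXR element plus CYP3A4-promoter luciferase) settled 5hr, then were treated 24hr at 37C. A 3hr, 3uM-final Luciferin-IPA step preceded luminescence measurement with One-Glo.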

For test [14] the target is unchanged. Description: Human pregnane X receptor (PXR) activation by small molecules, qHTS assay (AID 1346985). Also: nearly all actives have a fitted effect of over 40% in size. In a few lines:
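DPX-2 cells (HepG2 co-transfected with a PXR response element and a CYP3A4-promoter luciferase construct) were seeded at 2,000 per well, rested 5 hr at 37C, then exposed to DMSO-dissolved compounds for 24 hr. Activation was read as luciferase luminescence.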

The target of test [15] is Cytochrome P450 2D6 (Homo sapiens) (UniProt P10635). Kind of test: Cytochrome P450 Family 2 Subfamily D Member 6 (CYP2D6) small molecule antagonists: luciferase reporter qHTS assay (AID 1671196). Also: nearly all actives have a fitted effect of over 50% in size. Also: potency is read from the fitted curve at half-maximal effect. Summed up:
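Room-temperature luminescent CYP2D6 activity assay: compound preincubated 10 min with enzyme–substrate mix, NADPH-initiated reaction 1 h, detection reagent 20 min before reading.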

Test [16] has as its target Cytochrome P450 2C19 (Homo sapiens) (UniProt P33261). Kind of test: Cytochrome P450 Family 2 Subfamily C Member 19 (CYP2C19) small molecule antagonists: luciferase reporter qHTS assay (AID 1671197). Also: nearly all actives have a fitted effect of over 65% in size. Also: potency is read from the fitted curve at half-maximal effect. In a few lines: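 Inhibition of CYP2C19 was scored from loss of luminescence in a P450-Glo proluciferin substrate assay, NADPH-started and run 1 h at 37C, with ketoconazole as positive control.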

Test [17] addresses Cytochrome P450 2C9 (Homo sapiens) (UniProt P11712). Description: Cytochrome P450 Family 2 Subfamily C Member 9 (CYP2C9) small molecule antagonists: luciferase reporter qHTS assay (AID 1671198). Also: nearly all actives have a fitted effect of over 50% in size. Also: potency is read from the fitted curve at half-maximal effect. Summed up:
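CYP2C9 activity was measured with a P450-Glo proluciferin substrate. Enzyme–substrate mix was held with compound for 10 min at room temperature, then NADPH regeneration solution was added for 1 h at 37C. Luciferin product was read as luminescence.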

Test [18] is described as follows: qHTS assay to identify small molecule antagonists of the TGF-beta/Smad signaling pathway - cell viability counter screen (AID 1346824). Also: nearly all actives have a fitted effect of over 50% in size. In a few lines: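 SBE-bla HEK 293T cells were plated overnight at 37 C, then given compounds in DMSO plus TGF-beta1 (added as 0.25 ng/mL solution) for 5 hr. After the bla read, CellTiter-Glo was added to the same wells and luminescence read after 30 min at room temperature.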

Test [19] is described as follows: Human pregnane X receptor (PXR) small molecule agonists, qHTS cell viability counter screen (AID 1346977). Also: nearly all actives have a fitted effect of over 50% in size. Also: potency is read from the fitted curve at half-maximal effect. Summed up: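 Same-well viability read: CellTiter-Fluor added after 23 hr compound exposure, fluorescence measured 1 hr later. Cells were PXR-Luc HepG2 seeded at 2,000/well in 5% charcoal-stripped FBS medium, rested 5 hr before dosing at 37 C.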
For test [20], the target named is Nuclear receptor subfamily 1 group I member 2 (Homo sapiens) (UniProt O75469). Kind of test: Human pregnane X receptor (PXR) small molecule agonists, qHTS assay (AID 1346982). Also: nearly all actives have a fitted effect of over 35% in size. Also: potency is read from the fitted curve at half-maximal effect. In a few lines: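 Tox21 qHTS; PXR-Luc HepG2; compounds pinned from DMSO; 24 hr, 37 C; ONE-Glo luciferase detection, 30 min room temperature.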
% is scaled to controls: 0 for no effect and ±100 for the full control effect.

Sequence of Cytochrome P450 2C19 (Homo sapiens) (P33261 whole entry, looked up): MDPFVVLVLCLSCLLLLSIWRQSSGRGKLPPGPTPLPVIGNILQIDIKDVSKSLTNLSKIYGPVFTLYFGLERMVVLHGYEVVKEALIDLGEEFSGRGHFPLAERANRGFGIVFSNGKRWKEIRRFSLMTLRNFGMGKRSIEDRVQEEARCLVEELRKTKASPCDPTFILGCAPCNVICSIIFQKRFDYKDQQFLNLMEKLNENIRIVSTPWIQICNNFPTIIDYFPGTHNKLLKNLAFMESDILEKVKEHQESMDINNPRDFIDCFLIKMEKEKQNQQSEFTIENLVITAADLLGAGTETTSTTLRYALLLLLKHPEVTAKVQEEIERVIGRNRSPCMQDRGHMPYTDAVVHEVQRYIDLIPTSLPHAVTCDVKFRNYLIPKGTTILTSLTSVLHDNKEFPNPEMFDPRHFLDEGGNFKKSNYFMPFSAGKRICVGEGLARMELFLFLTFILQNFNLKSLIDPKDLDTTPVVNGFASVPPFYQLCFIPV
Sequence of Progesterone receptor (Homo sapiens) (P06401 whole entry, looked up): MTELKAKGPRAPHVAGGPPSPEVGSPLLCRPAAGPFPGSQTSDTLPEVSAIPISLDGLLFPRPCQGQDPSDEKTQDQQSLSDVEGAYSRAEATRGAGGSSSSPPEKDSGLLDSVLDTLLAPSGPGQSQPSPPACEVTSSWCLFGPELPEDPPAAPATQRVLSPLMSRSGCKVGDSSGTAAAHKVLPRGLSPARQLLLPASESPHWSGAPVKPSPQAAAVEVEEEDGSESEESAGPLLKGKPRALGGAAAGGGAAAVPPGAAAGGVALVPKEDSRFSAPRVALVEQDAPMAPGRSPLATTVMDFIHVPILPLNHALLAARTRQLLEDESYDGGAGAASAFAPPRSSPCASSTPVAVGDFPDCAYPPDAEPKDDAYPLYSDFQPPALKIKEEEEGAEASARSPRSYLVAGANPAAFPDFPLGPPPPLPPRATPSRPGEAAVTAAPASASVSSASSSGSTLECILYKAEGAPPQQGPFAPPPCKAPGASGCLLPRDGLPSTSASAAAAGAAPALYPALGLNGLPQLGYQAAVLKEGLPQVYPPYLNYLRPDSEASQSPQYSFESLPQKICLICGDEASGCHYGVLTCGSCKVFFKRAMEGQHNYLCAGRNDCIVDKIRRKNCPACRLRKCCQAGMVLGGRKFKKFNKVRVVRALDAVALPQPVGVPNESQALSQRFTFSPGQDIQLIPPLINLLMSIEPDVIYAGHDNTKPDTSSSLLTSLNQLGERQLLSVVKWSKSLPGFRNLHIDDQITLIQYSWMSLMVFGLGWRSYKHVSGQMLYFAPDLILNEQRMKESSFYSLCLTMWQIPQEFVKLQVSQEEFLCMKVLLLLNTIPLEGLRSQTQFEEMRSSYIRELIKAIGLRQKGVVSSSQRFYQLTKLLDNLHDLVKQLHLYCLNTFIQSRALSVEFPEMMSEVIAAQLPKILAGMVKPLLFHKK
Sequence of Cytochrome P450 2D6 (Homo sapiens) (P10635 whole entry, looked up): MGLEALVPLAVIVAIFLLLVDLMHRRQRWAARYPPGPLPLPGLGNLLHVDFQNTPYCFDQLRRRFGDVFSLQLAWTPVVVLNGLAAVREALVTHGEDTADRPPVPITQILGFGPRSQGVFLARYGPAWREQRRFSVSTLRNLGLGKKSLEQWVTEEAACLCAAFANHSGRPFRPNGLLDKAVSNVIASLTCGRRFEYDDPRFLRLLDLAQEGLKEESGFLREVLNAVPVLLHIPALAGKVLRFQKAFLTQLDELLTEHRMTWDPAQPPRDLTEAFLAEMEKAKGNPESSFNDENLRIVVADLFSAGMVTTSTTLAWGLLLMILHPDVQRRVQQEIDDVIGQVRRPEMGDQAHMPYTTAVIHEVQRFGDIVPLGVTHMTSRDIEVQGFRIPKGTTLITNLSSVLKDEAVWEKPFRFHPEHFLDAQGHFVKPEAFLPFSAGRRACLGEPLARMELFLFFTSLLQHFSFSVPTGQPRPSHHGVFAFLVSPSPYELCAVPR
Sequence of Nuclear receptor subfamily 1 group I member 2 (Homo sapiens) (O75469 whole entry, looked up): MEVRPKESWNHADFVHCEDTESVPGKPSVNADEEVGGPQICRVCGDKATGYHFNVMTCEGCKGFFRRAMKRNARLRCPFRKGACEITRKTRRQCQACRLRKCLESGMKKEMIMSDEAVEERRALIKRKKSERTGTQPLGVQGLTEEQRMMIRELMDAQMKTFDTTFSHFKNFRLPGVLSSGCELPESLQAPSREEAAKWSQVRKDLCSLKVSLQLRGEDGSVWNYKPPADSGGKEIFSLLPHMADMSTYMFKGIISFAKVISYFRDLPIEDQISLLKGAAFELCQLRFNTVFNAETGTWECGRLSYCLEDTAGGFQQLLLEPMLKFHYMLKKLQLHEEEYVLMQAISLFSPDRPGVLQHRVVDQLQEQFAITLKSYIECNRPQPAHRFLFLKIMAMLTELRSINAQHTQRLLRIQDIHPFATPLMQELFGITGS
Sequence of Cytochrome P450 2C9 (Homo sapiens) (P11712 whole entry, looked up): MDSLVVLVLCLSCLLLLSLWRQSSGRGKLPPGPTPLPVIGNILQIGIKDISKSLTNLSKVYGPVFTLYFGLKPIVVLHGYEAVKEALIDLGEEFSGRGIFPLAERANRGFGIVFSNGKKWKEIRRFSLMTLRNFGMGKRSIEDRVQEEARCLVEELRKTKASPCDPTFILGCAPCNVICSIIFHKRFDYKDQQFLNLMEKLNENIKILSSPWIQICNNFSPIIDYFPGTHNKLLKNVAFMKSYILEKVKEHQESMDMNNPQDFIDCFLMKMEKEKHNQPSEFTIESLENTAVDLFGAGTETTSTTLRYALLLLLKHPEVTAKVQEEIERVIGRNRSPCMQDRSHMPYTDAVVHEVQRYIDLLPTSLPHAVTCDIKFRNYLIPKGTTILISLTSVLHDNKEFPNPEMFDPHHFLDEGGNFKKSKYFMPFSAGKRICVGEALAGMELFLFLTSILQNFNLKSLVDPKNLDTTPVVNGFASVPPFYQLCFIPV
Sequence of Thyrotropin-releasing hormone receptor (Homo sapiens) (P34981 whole entry, looked up): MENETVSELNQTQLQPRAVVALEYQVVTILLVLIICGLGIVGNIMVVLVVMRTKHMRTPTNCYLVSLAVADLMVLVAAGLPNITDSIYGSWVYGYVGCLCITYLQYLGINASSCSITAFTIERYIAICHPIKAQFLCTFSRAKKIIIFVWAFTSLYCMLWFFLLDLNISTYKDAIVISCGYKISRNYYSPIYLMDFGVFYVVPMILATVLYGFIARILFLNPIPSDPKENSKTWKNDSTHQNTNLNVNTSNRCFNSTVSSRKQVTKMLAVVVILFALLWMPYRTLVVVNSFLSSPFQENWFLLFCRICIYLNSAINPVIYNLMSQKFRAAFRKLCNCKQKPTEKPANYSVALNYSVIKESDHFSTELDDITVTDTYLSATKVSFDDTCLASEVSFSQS
Sequence of Nuclear receptor subfamily 1 group I member 2 (Rattus norvegicus) (Q9R1A7 whole entry, looked up): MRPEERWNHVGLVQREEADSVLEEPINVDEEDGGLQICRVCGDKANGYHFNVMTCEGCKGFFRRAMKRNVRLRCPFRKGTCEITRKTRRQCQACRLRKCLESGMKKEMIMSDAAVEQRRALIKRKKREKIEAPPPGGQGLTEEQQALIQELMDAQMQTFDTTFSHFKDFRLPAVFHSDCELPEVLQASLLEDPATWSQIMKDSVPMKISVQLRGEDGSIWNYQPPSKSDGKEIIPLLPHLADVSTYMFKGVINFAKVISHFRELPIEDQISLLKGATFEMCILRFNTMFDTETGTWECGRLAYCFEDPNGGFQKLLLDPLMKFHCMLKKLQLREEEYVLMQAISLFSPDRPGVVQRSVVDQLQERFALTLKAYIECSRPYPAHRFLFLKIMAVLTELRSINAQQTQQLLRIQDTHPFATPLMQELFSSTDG

Take `COc1nc(C)nc(Cl)c1NC1=NCCN1`: the Potency entry in test [1], in [2], in test [3], in [4], in test [6] and in test [7] was “inactive” in each case. Also, the Potency entry in test [8], in test [9], in [10], in test [11], in test [13] and in [14] was “inactive” throughout. In addition, the Potency entry in test [15], in test [16] and in test [17] was “inactive” in each case. Besides, in [5], the compound was called inactive. For the same compound, the max activation in test [12] was -0.617% (inactive).

Regarding `Nc1ccc(O)cc1`, the Potency entry in test [1], in test [3], in test [18], in test [4], in test [6] and in [7] was “inactive” in each case. In addition, the Potency result in test [8], in test [10] and in test [20] was “inactive” each time. Moreover, the compound was classed as inactive in [5]. Besides, the Potency in [19] was 56.6 µM (active) and inactive; in test [9], 56.6 µM (active); in [11] it was 56.6 µM (active) and inactive; in test [15], 37 µM (active); in test [16] it was 20.8 µM (active) and 34.7 µM (active); in test [17], 26.2 µM (active) and 34.7 µM (active).

`NC(N)=NC(=O)Cc1c(Cl)cccc1Cl`: the Potency entry in test [1], in test [2], in test [3], in test [4], in test [6] and in test [7] was “inactive” each time. The Potency result in test [8], in test [9], in test [10], in [11], in [16] and in test [17] was “inactive” each time. Further, the compound was called inactive in test [5].

Consider `Cc1c(O)cccc1C(=O)N[C@@H](CSc1ccccc1)[C@H](O)CN1C[C@H]2CCCC[C@H]2C[C@H]1C(=O)NC(C)(C)C`, for which the Potency was 13.3 µM (active) and 21.1 µM (active) in [1]; 29.8 µM (active) in test [2]; 26.6 µM (active) in test [3]; 66.8 µM (active) in test [8]; 11.9 µM (active) and 13.3 µM (active) in [11]; 8.71 µM (active) and 15.5 µM (active) in [15]. The Potency was 9.77 µM (active) in test [16]; 19.5 µM (active) and 24.5 µM (active) in [17]. Further, the Potency entry in test [10] was “inactive”.

In the case of `Nc1cc(Cl)c(-c2cc(Cl)c(N)cc2Cl)cc1Cl`, the Potency in [1] is 2.73 µM (active); in test [2] it was 38.5 µM (active) and 43.3 µM (active); in test [3], 30.6 µM (active) and 21.7 µM (active); in [9], 30.6 µM (active) and 54.5 µM (active); in test [20], 24.3 µM (active) and 19.3 µM (active); in test [16], 10 µM (active) and 7.1 µM (active). Moreover, the compound was called inactive in [5]. Moreover, the Potency result in [6], in test [7] and in test [10] was “inactive” in each case.

Turning to `CC(=O)CC(=O)Nc1ccc2[nH]c(=O)[nH]c2c1`, the Potency entry in [1], in test [2], in test [3], in [4], in test [6] and in [7] was “inactive” in each case. For the same compound, the Potency result in test [19], in [8], in test [10], in test [15] and in [16] was “inactive” throughout. The call in [5] was inactive.

As to `CC(C)(C)c1ccccc1`, the Potency entry in [1], in test [2], in test [3], in test [4], in [6] and in [7] was “inactive” throughout. In addition, the Potency result in test [19], in test [8], in test [9], in test [10], in test [11] and in test [15] was “inactive” in each case. In [16], the Potency result is “inactive”. Besides, in [5], the result was inactive.

Take `CC(C)(C)NCC(O)COc1ccccc1OCC1CCCO1` (configuration not stated): the Potency result in test [1], in test [3], in test [18], in test [4], in test [6] and in [7] was “inactive” each time. Further, the Potency entry in [19], in test [8], in test [9], in test [10], in test [11] and in test [20] was “inactive” in each case. Besides, the Potency entry in test [16] and in test [17] was “inactive” each time. The compound was called inactive in test [5]. The Potency in test [15] is 2.75 µM (active).
